Data taken from PubChem BioAssay.
For some of these results: Results with a measured potency or affinity are listed apart. Active and inactive are the calls of the source.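 The calls were made as follows, unless noted: active = primary screen activator hit with a dose response curve and TRPC4 channel activation at any tested dose; inactive = no activation, no dose response, or not a primary hit.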

Columns and labels:
[1] = tested on: TRPC4 beta (transient receptor potential cation channel C4), mouse; experiment: activators of mouse TRPC4 channel, confirmation, cell-based, Fluo4 calcium, HEK293 TRPC4beta/mu-opioid, duplicates, 10 µM (AID 2426;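 active = fluorescence ratio normalized to control raised more than 50% in primary screen plus both repeat runs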); settings: Fluo4 calcium fluorescence, at 10 µM; hits give high values
[2] = tested on: transient receptor potential cation channel C4 beta (TRPC4), mouse; experiment: activators of mouse TRPC4 channel, confirmation, cell-based, second round, Fluo4, HEK293 TRPC4beta/mu-opioid, 1 µM (AID 2461;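 active = primary screen active and over 50% activation in each of two duplicate runs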); settings: Fluo4 calcium fluorescence, at 1 µM; hits give high values
[3] = tested on: TRPC4 (transient receptor potential cation channel C4 beta), mouse; experiment: positive allosteric modulators of mouse TRPC4, confirmation, cell-based, second round, Fluo-4, HEK293 TRPC4beta/mu-opioid, 1 µM (AID 2554;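 active = primary screen hit whose fluorescence ratio, in both repeats, exceeds the weak agonist control mean by 3 SD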); settings: DAMGO EC20, Fluo-4 calcium flux, at 1 µM; hits give high values
[4] = tested on: TRPC4 beta (transient receptor potential cation channel C4), mouse; experiment: positive allosteric modulators of mouse TRPC4, confirmation, cell-based, Fluo-4, HEK293 TRPC4beta/mu-opioid (AID 2555;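 active = primary screen hit whose calcium fluorescence ratio, in both repeats, exceeds the weak agonist control mean by 3 SD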); settings: DAMGO EC20, Fluo-4 calcium flux, at 10 µM; hits give high values
[5] = target: Short transient receptor potential channel 4 (Mus musculus) (UniProt Q9QUQ5); experiment: inhibitors of mouse TRPC4 channel, confirmation, cell-based, Fluo4, HEK293 TRPC4beta/mu-opioid (AID 2636;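 active = calcium signal cut by more than 3 SD below the full-agonist control yet still positive, in both repeats and the earlier primary screen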); settings: DAMGO, Fluo4 calcium flux, at 10 µM; hits give high values
Chain of Short transient receptor potential channel 4 (Mus musculus) (Q9QUQ5 whole entry, looked up): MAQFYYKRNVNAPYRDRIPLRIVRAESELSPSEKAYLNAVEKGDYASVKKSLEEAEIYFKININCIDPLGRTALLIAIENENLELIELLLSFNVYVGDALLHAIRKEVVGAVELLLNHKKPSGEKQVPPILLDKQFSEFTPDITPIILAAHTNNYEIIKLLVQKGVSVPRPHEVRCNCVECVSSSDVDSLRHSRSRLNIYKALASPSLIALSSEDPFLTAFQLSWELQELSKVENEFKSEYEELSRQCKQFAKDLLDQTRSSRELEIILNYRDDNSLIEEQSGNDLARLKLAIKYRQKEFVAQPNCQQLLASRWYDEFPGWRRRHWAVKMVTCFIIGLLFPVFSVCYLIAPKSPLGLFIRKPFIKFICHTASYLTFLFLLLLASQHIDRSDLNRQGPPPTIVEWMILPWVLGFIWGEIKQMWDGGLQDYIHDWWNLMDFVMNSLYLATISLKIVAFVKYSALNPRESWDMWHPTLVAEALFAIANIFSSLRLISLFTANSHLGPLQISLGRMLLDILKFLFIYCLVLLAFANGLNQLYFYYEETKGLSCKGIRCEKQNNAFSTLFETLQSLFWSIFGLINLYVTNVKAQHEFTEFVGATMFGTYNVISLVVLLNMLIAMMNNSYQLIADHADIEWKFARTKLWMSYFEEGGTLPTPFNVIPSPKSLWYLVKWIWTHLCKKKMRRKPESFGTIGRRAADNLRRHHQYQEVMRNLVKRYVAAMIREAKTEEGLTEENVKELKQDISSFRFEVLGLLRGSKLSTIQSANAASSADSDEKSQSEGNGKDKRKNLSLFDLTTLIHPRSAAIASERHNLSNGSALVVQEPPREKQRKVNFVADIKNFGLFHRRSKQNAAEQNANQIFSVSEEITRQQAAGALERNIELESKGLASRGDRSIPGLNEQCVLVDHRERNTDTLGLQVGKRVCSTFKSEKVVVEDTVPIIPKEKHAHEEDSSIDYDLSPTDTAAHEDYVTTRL

[6] = target: Short transient receptor potential channel 4 (Mus musculus) (UniProt Q9QUQ5); experiment: inhibitors of mouse TRPC4 channel, confirmation, cell-based, second round, Fluo4, HEK293 TRPC4beta/mu-opioid, 1 µM (AID 2637;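 active = calcium signal ratio cut to more than 3 SD under the fully stimulated control mean yet still positive, in both repeats and the primary screen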;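 as to inhibition: percent of integrated ratio relative to wells lacking test compound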); settings: Fluo4 calcium flux, DAMGO, at 1 µM; hits give high values
[7] = target: Short transient receptor potential channel 4 (Mus musculus) (UniProt Q9QUQ5); experiment: mouse TRPC4 channel activators, dose response, cell-based, HEK293 TRPC4/mu-opioid, Fluo-4 calcium (AID 434937)
[8] = target: Short transient receptor potential channel 4 (Mus musculus) (UniProt Q9QUQ5); experiment: TRPC4 positive allosteric modulators, dose response, cell-based, HEK293 TRPC4/mu-opioid, Fluo-4 calcium, EC20 DAMGO (AID 434941;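 active = earlier screen potentiator hit that boosts the TRPC4 ion channel at some dose, with a dose response; inactive = no potentiation, no dose response, or not a prior hit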;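 also: calcium entry triggered by an EC20 dose of DAMGO at the co-expressed mu-opioid receptor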)
[9] = target: Short transient receptor potential channel 4 (Mus musculus) (UniProt Q9QUQ5); experiment: mouse TRPC4 channel inhibitors, dose response, cell-based, HEK293 TRPC4/mu-opioid, Fluo-4 calcium (AID 434942;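 active = primary screen inhibitor hit that blocks the TRPC4 channel at some tested dose, yielding a dose curve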)
[10] = target: Short transient receptor potential channel 6 (Mus musculus) (UniProt Q61143); experiment: inhibition of mouse TRPC6 channel, confirmation, selectivity assay for TRPC4 inhibitor project, cell-based, HEK293, membrane potential dye, duplicate (AID 434948;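 active = active in primary screen and both duplicates, each dropping signal beyond three positive-control SD with fluorescence still positive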); settings: HEK293 TRPC6, membrane potential dye fluorescence, at 10 µM, stimulated with maximal-effect acetylcholine; hits give high values
Chain of Short transient receptor potential channel 6 (Mus musculus) (Q61143 whole entry, looked up): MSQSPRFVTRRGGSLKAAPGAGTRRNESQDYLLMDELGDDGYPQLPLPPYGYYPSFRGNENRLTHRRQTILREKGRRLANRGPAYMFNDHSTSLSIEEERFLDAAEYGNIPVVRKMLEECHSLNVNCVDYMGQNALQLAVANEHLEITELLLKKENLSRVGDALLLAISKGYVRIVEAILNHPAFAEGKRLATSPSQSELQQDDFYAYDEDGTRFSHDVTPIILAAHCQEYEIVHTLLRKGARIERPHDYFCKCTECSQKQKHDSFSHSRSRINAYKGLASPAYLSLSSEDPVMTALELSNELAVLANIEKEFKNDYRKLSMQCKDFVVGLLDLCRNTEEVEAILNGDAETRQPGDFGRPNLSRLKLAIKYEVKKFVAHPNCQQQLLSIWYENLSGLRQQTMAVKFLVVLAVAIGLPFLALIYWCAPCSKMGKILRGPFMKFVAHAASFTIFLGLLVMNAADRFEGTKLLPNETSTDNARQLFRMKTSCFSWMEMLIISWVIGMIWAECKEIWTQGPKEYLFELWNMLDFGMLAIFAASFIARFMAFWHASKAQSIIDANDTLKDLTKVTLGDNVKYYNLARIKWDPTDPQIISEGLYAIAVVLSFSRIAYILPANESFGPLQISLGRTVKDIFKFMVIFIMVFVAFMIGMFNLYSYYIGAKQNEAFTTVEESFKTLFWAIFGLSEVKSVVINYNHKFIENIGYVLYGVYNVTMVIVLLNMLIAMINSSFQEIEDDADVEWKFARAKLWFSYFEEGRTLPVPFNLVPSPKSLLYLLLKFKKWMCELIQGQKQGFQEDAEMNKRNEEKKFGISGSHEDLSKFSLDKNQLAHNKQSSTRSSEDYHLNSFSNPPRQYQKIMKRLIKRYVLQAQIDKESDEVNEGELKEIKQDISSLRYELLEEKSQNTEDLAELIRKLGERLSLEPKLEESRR

[11] = target: Short transient receptor potential channel 6 (Mus musculus) (UniProt Q61143); experiment: activation of mouse TRPC6 channel, confirmation, selectivity assay for TRPC4 activator project, cell-based, HEK293, membrane potential dye, duplicate (AID 434950;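 active = membrane potential signal rise above negative control mean plus 3 SD in both duplicates, also active in the earlier TRPC4 screen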); settings: HEK293 TRPC6, membrane potential fluorescence, at 10 µM; hits give high values
[12] = target: Short transient receptor potential channel 6 (Mus musculus) (UniProt Q61143); experiment: TRPC6 potentiation by TRPC4 potentiator hits, confirmation, selectivity assay for TRPC4 potentiator project, HEK293 cells, membrane potential dye, duplicate (AID 434952;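 active = compound raising the membrane signal above positive-control mean plus 3 SD in both repeats, and a primary screen hit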); settings: HEK293 TRPC6, membrane potential dye fluorescence, at 10 µM, maximal acetylcholine added after compound; hits give high values
[13] = target: Short transient receptor potential channel 4 (Mus musculus) (UniProt Q9QUQ5); experiment: calcium flux activators in TRPC4/5HT1a cells, counter-screen for TRPC4 activator project, cell-based, second counter screen, HEK293 TRPC4/5HT1a, Fluo-4 (AID 434977;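 active = calcium signal rise above buffer-control mean plus 5 SD in both duplicates, and also a hit in the primary screen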); settings: Fluo-4 calcium flux, at 10 µM; hits give high values
[14] = calcium flux inhibitors in TRPC4/5HT1a cells, confirmation, counter-screen for TRPC4 inhibitor project, cell-based, second counter screen, HEK293 TRPC4/5HT1a, Fluo-4 (AID 434978;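 active = primary screen active whose calcium signal fell more than 3 SD beyond the full-serotonin control mean in both duplicate plates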;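 as to outcome: serotonin given first at submaximal then at maximal dose after compound preincubation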); settings: Fluo-4 calcium flux, at 10 µM, serotonin added to trigger calcium flux; hits give high values
[15] = tested on: TRPC4 (mouse), co-expressed with 5HT1a in HEK293; experiment: calcium flux potentiators in TRPC4/5HT1a cells, confirmation, counter-screen for TRPC4 potentiator project, cell-based, second counter screen, HEK293 TRPC4/5HT1a, Fluo-4 (AID 434979;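 active = signal rise over 3 SD above mean of control wells given weak agonist, in both repeats and first screen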); settings: Fluo-4 calcium flux, at 10 µM, serotonin added at its EC20 dose; hits give high values
[16] = calcium flux activation in mu-opioid HEK293 cells, confirmation, counter-screen for TRPC4 activator project, cell-based, HEK293 mu-opioid receptor line (AID 449723;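 active = hit in primary screen, with calcium signal over 5 SD above buffer well mean in both duplicates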;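 also: counter screen cells carry the mu-opioid receptor alone and lack TRPC4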); settings: Fluo-4 calcium fluorescence, at 10 µM; hits give high values
[17] = calcium flux enhancement in mu-opioid HEK293 cells, confirmation, counter-screen for TRPC4 allosteric potentiator project, cell-based, HEK293 mu-opioid receptor line (AID 449724;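 active = calcium signal rise more than 3 SD above the low-dose agonist control mean, in both duplicate plates and the primary screen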); settings: Fluo-4 calcium flux, at 10 µM, compound added before EC20 DAMGO stimulus; hits give high values

CC(C)Cc1nc(Cl)c(C#N)c2c1CCCC2
inactive: outcome [1] | outcome [2] | outcome [3] | outcome [4] | outcome [5] | outcome [6] | outcome [7] | outcome [8] | outcome [9] | outcome [10] | outcome [11] | outcome [12] | outcome [13] | outcome [14] | outcome [15] | outcome [16] | outcome [17]

CC1(C)Cc2nc3oc4c(=O)n(CC(=O)Nc5ccccc5)cnc4c3cc2CO1
inactive: outcome [1] | outcome [2] | outcome [3] | outcome [4] | outcome [5] | outcome [6] | outcome [7] | outcome [8] | outcome [9] | outcome [10] | outcome [11] | outcome [12] | outcome [13] | outcome [14] | outcome [15] | outcome [16] | outcome [17]

COCCSc1ccccc1C(=O)N1CCC(Cc2ccccc2)CC1
inactive: outcome [1] | outcome [2] | outcome [3] | outcome [4] | outcome [5] | outcome [6] | outcome [7] | outcome [8] | outcome [9] | outcome [10] | outcome [11] | outcome [12] | outcome [13] | outcome [14] | outcome [15] | outcome [16] | outcome [17]

O=[N+]([O-])c1ccc(CN2CCN(c3nc4ccccc4s3)CC2)cc1
active: potentiation [4] 7% | potentiation [15] 17.5%
inactive: outcome [1] | outcome [2] | outcome [3] | outcome [5] | outcome [6] | outcome [7] | outcome [8] | outcome [9] | outcome [10] | outcome [11] | outcome [12] | outcome [13] | outcome [14] | outcome [16] | outcome [17]

COc1ccc(CCNCC(O)COc2ccc(OC)cc2C(C)(C)C)cc1 (stereo unspecified)
inactive: outcome [1] | outcome [2] | outcome [3] | outcome [4] | outcome [5] | outcome [6] | outcome [7] | outcome [8] | outcome [9] | outcome [10] | outcome [11] | outcome [12] | outcome [13] | outcome [14] | outcome [15] | outcome [16] | outcome [17]

COc1ccc(CC2(CO)CCN(C/C=C/c3ccccc3OC)CC2)cc1
active: inhibition [5] 79% | inhibition [14] 33.5%
inactive: outcome [1] | outcome [2] | outcome [3] | outcome [4] | outcome [6] | outcome [7] | outcome [8] | outcome [9] | outcome [10] | outcome [11] | outcome [12] | outcome [13] | outcome [15] | outcome [16] | outcome [17]

CCC(=O)c1cc2c(C)cc(=O)oc2c(C)c1OC(=O)C(C)C
inactive: outcome [1] | outcome [2] | outcome [3] | outcome [4] | outcome [6] | outcome [7] | outcome [8] | outcome [9] | outcome [10] | outcome [11] | outcome [12] | outcome [13] | outcome [15] | outcome [16] | outcome [17]
active: inhibition [5] 85% | inhibition [14] 12.2%

COc1ccccc1C1/C(=C(\O)c2ccc3c(c2)OCCO3)C(=O)C(=O)N1Cc1cccnc1 (stereo unspecified)
active: inhibition [5] 82% | inhibition [6] 63% | inhibition [14] 41.7%
inactive: outcome [1] | outcome [2] | outcome [3] | outcome [4] | outcome [7] | outcome [8] | outcome [9] | outcome [10] | outcome [11] | outcome [12] | outcome [13] | outcome [15] | outcome [16] | outcome [17]
